# A collection of fitness landscapes (doi:10.1038/s41467-024-54723-y)
# Whole data set: some 18,000 sequences, median “TetR repression strength (sort-seq, GFP reporter)” near 0.23, cut for the highest 2% near 0.68. For the sample, the highest values were picked, then their nearest neighbours and some sequences at random.
# Target: TetR (class B, Tn10) (UniProt P04483)
# Experiment: TetR repression strength (sort-seq, GFP reporter) (relative to tetO2 = 1); higher = stronger repression
# Settings: E. coli
# In short: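 In LB with 50 µg/mL chloramphenicol, E. coli SIG10-MAX holding a low-copy library with eight randomized operator positions between a constitutive promoter and sfGFP, plus constitutive TetR, grew for 5 h at 37 °C. FACS then sorted 10^6 cells into 13 fluorescence bins for Illumina sequencing of each bin. Repression strength equals the top bin index plus one less the read-weighted mean bin, normalized to the unaltered operator. Values from three independent transformations were averaged when reads were ≥30 in every replicate and the CV was ≤0.5.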
# TetR (class B, Tn10), sequence (P04483 whole entry): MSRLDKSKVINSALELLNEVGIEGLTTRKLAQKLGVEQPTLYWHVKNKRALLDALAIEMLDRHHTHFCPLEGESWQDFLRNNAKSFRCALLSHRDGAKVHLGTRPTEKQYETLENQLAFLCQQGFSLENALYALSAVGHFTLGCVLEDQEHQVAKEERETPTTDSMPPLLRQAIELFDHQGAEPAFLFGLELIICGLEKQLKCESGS
row,Sequence,TetR repression strength
1,TCCCTAGGAGTACGAGAGA,1.01
2,TCCCGGCTAGTCACTGAGA,0.256
3,TCCCTCTCAGTACTAGAGA,0.283
4,TCCCTCGAAGTAGAAGAGA,0.297
5,TCCCAGCGAGTAGAAGAGA,0.334
6,TCCCTGTCAGTGGCAGAGA,0.545
7,TCCCGATGAGTTAATGAGA,0.196
8,TCCCAGAGAGTAGACGAGA,0.217
9,TCCCATAAAGTGCTCGAGA,0.225
10,TCCCCATGAGTCGTCGAGA,0.214
11,TCCCGACAAGTGATAGAGA,0.642
12,TCCCAGTAAGTCGGGGAGA,0.698
13,TCCCGCGGAGTTTATGAGA,0.184
14,TCCCTTGCAGTGACCGAGA,0.315
15,TCCCACTGAGTGCCTGAGA,0.139
16,TCCCATGCAGTTTGGGAGA,1.07
17,TCCCGTCTAGTGTTTGAGA,0.371
18,TCCCGGTGAGTGCGAGAGA,0.189
19,TCCCGCGCAGTGACCGAGA,0.219
20,TCCCTGGTAGTGACAGAGA,1.03
21,TCCCTGGGAGTTAGAGAGA,0.832
22,TCCCACATAGTGGTAGAGA,0.199
23,TCCCAGTGAGTTCGCGAGA,0.402
24,TCCCGGGAAGTTACGGAGA,0.707
25,TCCCCGAGAGTGTGTGAGA,0.248
26,TCCCCTAGAGTTGAGGAGA,0.239

row,Sequence,TetR repression strength
1,TCCCTAACAGTGAGTGAGA,0.514
2,TCCCTAGTAGTACTGGAGA,0.176
3,TCCCTATGAGTTTGAGAGA,0.33
4,TCCCAAGAAGTGAAAGAGA,0.2
5,TCCCGGAGAGTGTATGAGA,0.188
6,TCCCAGTGAGTACCCGAGA,0.261
7,TCCCCATCAGTTCATGAGA,0.401
8,TCCCCTTCAGTGGAGGAGA,0.65
9,TCCCCCCGAGTGCTGGAGA,0.344
10,TCCCGAGAAGTGCCAGAGA,0.312
11,TCCCGTGGAGTTGACGAGA,0.0573
12,TCCCGACTAGTGATAGAGA,0.632
13,TCCCGTTCAGTCTCAGAGA,0.307
14,TCCCACGGAGTTACGGAGA,0.224
15,TCCCGGTTAGTTGAGGAGA,0.12
16,TCCCTGCGAGTGGTGGAGA,0.112
17,TCCCTTCAAGTGCCGGAGA,1.13
18,TCCCTAACAGTGATAGAGA,0.816
19,TCCCTATTAGTGAGAGAGA,0.631
20,TCCCCGTCAGTGTGCGAGA,0.333
21,TCCCAGGTAGTAATAGAGA,0.443
22,TCCCTTAAAGTATTCGAGA,0.311
23,TCCCGAACAGTGTAGGAGA,0.0968
24,TCCCCTCTAGTGTTTGAGA,0.945
25,TCCCGATGAGTGCTCGAGA,0.361
26,TCCCGATGAGTCAGGGAGA,0.174

row,Sequence,TetR repression strength
1,TCCCACGTAGTGCAAGAGA,0.62
2,TCCCAAACAGTGACAGAGA,0.622
3,TCCCCCGGAGTGGGCGAGA,0.111
4,TCCCGATTAGTAGGGGAGA,0.844
5,TCCCGCTAAGTGATAGAGA,0.69
6,TCCCGGCCAGTCAAAGAGA,0.406
7,TCCCTATCAGTACGTGAGA,0.349
8,TCCCATACAGTCGTAGAGA,0.0752
9,TCCCGGACAGTCGACGAGA,0.0556
10,TCCCTTTCAGTGACTGAGA,0.435
11,TCCCCATGAGTTAGCGAGA,0.188
12,TCCCAGTTAGTTGAGGAGA,0.231
13,TCCCGGGCAGTTCAAGAGA,0.417
14,TCCCGGTTAGTTCGAGAGA,0.0821
15,TCCCAGGTAGTGGCGGAGA,0.176
16,TCCCTCATAGTAAGAGAGA,0.291
17,TCCCTTCTAGTTAAGGAGA,0.283
18,TCCCCTAAAGTACAGGAGA,0.0737
19,TCCCGTGCAGTGGGAGAGA,0.177
20,TCCCCAGAAGTGCGTGAGA,0.0661
21,TCCCACTGAGTGATAGAGA,0.551
22,TCCCGGTTAGTCTTGGAGA,0.317
23,TCCCATTGAGTGCTTGAGA,0.36
24,TCCCGTCTAGTTCTGGAGA,0.687
25,TCCCGCTGAGTCGGCGAGA,0.15
26,TCCCTCTCAGTCAGAGAGA,0.423

row,Sequence,TetR repression strength
1,TCCCGGTCAGTGGTCGAGA,0.633
2,TCCCGGGAAGTAGGCGAGA,0.849
3,TCCCGCGAAGTAAGCGAGA,0.151
4,TCCCAGTAAGTAGCCGAGA,0.0168
5,TCCCGTCTAGTTCTAGAGA,0.36
6,TCCCTTAAAGTACACGAGA,0.377
7,TCCCACCAAGTGAGGGAGA,0.324
8,TCCCCACTAGTTAAGGAGA,0.225
9,TCCCGCTCAGTTGTAGAGA,0.421
10,TCCCTAAAAGTCTACGAGA,0.16
11,TCCCACCCAGTCAATGAGA,0.783
12,TCCCTCTCAGTTATAGAGA,0.716
13,TCCCAGCTAGTGATTGAGA,0.306
14,TCCCGGTAAGTGAAAGAGA,0.684
15,TCCCGTCTAGTAGTGGAGA,0.468
16,TCCCCGGAAGTTACGGAGA,0.343
17,TCCCTAGGAGTAGGAGAGA,0.268
18,TCCCGATGAGTTGCTGAGA,0.124
19,TCCCCGGTAGTTTGAGAGA,0.302
20,TCCCGAGGAGTGCCAGAGA,0.547
21,TCCCCCATAGTCGACGAGA,0.825
22,TCCCAGGGAGTGCCGGAGA,0.19
23,TCCCGAGCAGTGACAGAGA,0.736
24,TCCCCTTCAGTCCCAGAGA,1.12
25,TCCCTGACAGTTGGCGAGA,0.301
